KKLEB tox: reduces viability of KKLEB cystic fibrosis airway cells. KKLEB CF airway cells viability, ATPlite luminescence, overnight; stronger effect = lower value; cells stimulated with P. aeruginosa culture filtrate. activity change (cytotoxicity), % at 5 µM. 360,000 compounds, 0.36% hits. AID 602141;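 active = corrected activity change at or below -50% at 5 µM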
HIF-2a block: HIF-2a inhibition; AID 624352; inhibition, % at 18.8 µM; 786-0 RCC cells HIF-2a reporter, luciferase luminescence, overnight; 360,000 compounds, 0.72% hits;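 active = inhibition of the luminescence signal of 40% or more relative to plate controls, in a single-dose primary screen at 18.75 µM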
Peg3 prom inh-1: inhibitors of Peg3 promoter | inhibition, % at 20 µM | HeLa PEG-Prom luciferase reporter, luminescence, overnight | 360,000 compounds, 1.7% hits;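 active = inhibition of at least 50% at 20 µM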
CF NFkB block: cystic fibrosis NF-kB activation inhibition; KKLEB NF-kB-GFP reporter, PAF-induced, GFP fluorescence overnight; AID 588850; inhibition, % at 5 µM; 360,000 compounds, 0.86% hits;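 active = at least 50% inhibition at 5 µM, scaled per plate between neutral and stimulator controls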;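 also: PAF is a Pseudomonas aeruginosa culture filtrate used as stimulus; plate controls were PAF-stimulated DMSO wells for no effect and unstimulated DMSO wells for full effect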
MITF TRPM1 inh: reduces MITF-dependent TRPM1 promoter luciferase signal | AID 488899 | SK-MEL-5 TRPM1 promoter luciferase, 24 h | inhibition, % at 12.5 µM | 330,000 compounds, 0.83% hits;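 active = mean inhibition across replicates of 60% or more, whatever share of single replicates reaches that level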
B2AR ag: agonists of human beta-2 adrenergic receptor inducing internalization; response, % (concentration not given with the values); AID 504454; Am2.2-beta2AR cells, FAP receptor internalization, flow cytometry; 340,000 compounds, 0.43% hits;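 active = response above a set limit, near 3 SD of response in nonfluorescent compounds, cut at about 42% in these data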
Target sequence (P07550 whole entry, looked up): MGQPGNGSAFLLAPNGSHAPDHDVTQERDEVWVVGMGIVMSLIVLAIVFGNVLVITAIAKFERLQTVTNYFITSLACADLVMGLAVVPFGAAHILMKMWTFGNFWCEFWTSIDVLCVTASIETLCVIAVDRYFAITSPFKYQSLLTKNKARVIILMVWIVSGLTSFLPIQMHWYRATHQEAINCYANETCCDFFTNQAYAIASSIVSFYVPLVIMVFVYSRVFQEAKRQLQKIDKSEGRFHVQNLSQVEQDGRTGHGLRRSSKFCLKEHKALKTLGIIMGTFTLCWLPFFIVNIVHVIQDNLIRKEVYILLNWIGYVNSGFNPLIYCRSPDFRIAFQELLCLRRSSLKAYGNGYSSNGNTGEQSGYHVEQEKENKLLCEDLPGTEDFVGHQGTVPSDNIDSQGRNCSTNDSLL
B2AR ag CP1: agonists of human beta-2 adrenergic receptor | shares compounds with B2AR ag | Am2.2-beta2AR cells, FAP surface receptor, flow cytometry; stronger effect = lower value | percent response (surface receptor), % at 10 µM | 1,100 compounds, 25% hits | AID 540358;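 active = surface receptor percent response at or below 58%, roughly 3 SD from nonfluorescent compounds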
B2AR FAP counter: counter-screen for beta-2AR agonists: fluorescence in Am2.2 cells. 1,100 tested, under 10 active. calls only at 10 µM. FAP fluorogen flow cytometry, fluorescence counterscreen; stronger effect = lower value. shares compounds with B2AR ag;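 active = percent response below a set limit in fluorescence channel 1 and below 50% in channel 8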
Peg3 prom inh-2: confirmation of Peg3 promoter inhibitors. AID 602417. shares compounds with Peg3 prom inh-1. inhibition, % at 20 µM. 1,300 compounds, 84% hits. HeLa PEG-Prom luciferase reporter, luminescence, overnight;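 active = at 20 µM dose, 40% or more inhibition averaged across four replicates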
CF NFkB inh conf: confirmation of cystic fibrosis induced NF-kB inhibitors | 1,300 compounds, 64% hits | inhibition, % at 5 µM | KKLEB CF airway cells, PAF-induced NF-kB-GFP fluorescence, overnight | shares compounds with CF NFkB block; in the data active = inhibition above about 40%;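 also: stimulus PAF is a Pseudomonas aeruginosa filtrate and not platelet activating factor; plate controls were DMSO wells with stimulus for no effect and unstimulated DMSO wells for full effect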
Mdm2-MdmX confirm: Mdm2/MdmX (human) interaction inhibition, confirmed. 740 compounds, 99% hits. SaOS-2 split-luciferase Mdm2/MdmX complementation, luminescence. shares compounds with HIF-2a block. inhibition, % at 8 µM;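 active = mean inhibition of the luminescence signal across two replicates at or above 26 percent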
HIF-2a conf: confirmation of HIF-2a inhibitors | 1,800 compounds, 56% hits | 786-0 RCC cells, HIF-2a luciferase reporter luminescence, overnight | AID 651580 | shares compounds with HIF-2a block | inhibition, % at 18.8 µM;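 active = mean inhibition across four replicates of at least 40 percent at the single tested concentration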
HIF-1a cs: inhibits HIF-1a reporter, a counter-screen for HIF-2a inhibitors; shares compounds with HIF-2a block; MiaPaCa-2 HIF-1a luciferase reporter, desferoxamine, overnight; inhibition, % at 18.8 µM; 1,800 compounds, 72% hits;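 active = mean inhibition of the reporter signal across four replicates at the single tested dose of 50% or more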
An asterisk follows results filed as active. In the library only some 2.8% were active in any assay of this set; here they are far more common.

Results for CCN(CC)CCNC(=O)c1cc(-c2cccnc2)nc2ccc(S(=O)(=O)N3CCC(C)CC3)cc12 ?
KKLEB tox: -10; HIF-2a block: 64*; Peg3 prom inh-1: 72*; CF NFkB block: -2; MITF TRPM1 inh: 88*; B2AR ag: 19; B2AR ag CP1: 92; B2AR FAP counter: inactive; Mdm2-MdmX confirm: 102*; HIF-2a conf: -1; HIF-1a cs: 100*

What do the screens show for `CC(C)(C)c1ccc(C(=O)NCCCN2CCN(CCCNC(=O)c3ccc(C(C)(C)C)cc3)CC2)cc1`?
KKLEB tox: -71*; HIF-2a block: 73*; Peg3 prom inh-1: 109*; CF NFkB block: 21; MITF TRPM1 inh: 90*; B2AR ag: 49*; B2AR ag CP1: 81; B2AR FAP counter: inactive; Mdm2-MdmX confirm: 102*

How did CCC(C)(C)c1ccc(OCCCC[n+]2cccc(C)c2C)c(C(C)(C)CC)c1 do in these assays?
KKLEB tox: -32; HIF-2a block: 88*; Peg3 prom inh-1: 107*; CF NFkB block: 47; MITF TRPM1 inh: 71*; B2AR ag: 56*; B2AR ag CP1: 88; B2AR FAP counter: inactive; Mdm2-MdmX confirm: 103*; HIF-2a conf: 77*; HIF-1a cs: 107*

Results for CN(C)CC(C(=O)c1ccccc1)c1ccccc1 (stereo not drawn) ?
KKLEB tox: -51*; HIF-2a block: 86*; Peg3 prom inh-1: 114*; CF NFkB block: 63*; MITF TRPM1 inh: 91*; B2AR ag: 56*; B2AR ag CP1: 82; B2AR FAP counter: inactive; Mdm2-MdmX confirm: 103*; HIF-2a conf: 25; HIF-1a cs: 96*

What do the screens show for `CCCC(=O)N1CCN(c2ccc(NC(=O)c3ccc([N+](=O)[O-])o3)cc2Cl)CC1`?
KKLEB tox: -36; HIF-2a block: 90*; Peg3 prom inh-1: 111*; CF NFkB block: 74*; MITF TRPM1 inh: 91*; B2AR ag: 42*; B2AR ag CP1: 4.8*; B2AR FAP counter: inactive; CF NFkB inh conf: 35

What do the screens show for `c1ccc(-c2nnc(NC3=NCCC3)o2)cc1`?
KKLEB tox: 8; HIF-2a block: -54; Peg3 prom inh-1: -107; CF NFkB block: -3; MITF TRPM1 inh: -25; B2AR ag: 2

What do the screens show for `O=C(CCS(=O)(=O)c1ccccc1)N(CCCN1CCOCC1)c1nc2c(F)cccc2s1`?
KKLEB tox: -39; HIF-2a block: -75; Peg3 prom inh-1: 104*; CF NFkB block: 94*; MITF TRPM1 inh: -19; B2AR ag: 111*; B2AR ag CP1: 82; B2AR FAP counter: inactive; CF NFkB inh conf: 71*

Results for COc1cccc(OCC(O)CNC(C)c2ccccc2)c1 (stereo not drawn) ?
KKLEB tox: -15; HIF-2a block: 9; Peg3 prom inh-1: -3; CF NFkB block: 33; MITF TRPM1 inh: 5; B2AR ag: 0

How did O=C1CC(c2ccc(O)cc2)Oc2cc(O)cc(O)c21 (stereo not drawn) do in these assays?
KKLEB tox: -43; HIF-2a block: -20; Peg3 prom inh-1: -56; CF NFkB block: 36; MITF TRPM1 inh: -33; B2AR ag: -1

How did O=C(Nc1ccc(-c2nc3ncccc3o2)cc1)c1ccc([N+](=O)[O-])o1 do in these assays?
KKLEB tox: -44; HIF-2a block: -2; Peg3 prom inh-1: 100*; CF NFkB block: 86*; MITF TRPM1 inh: 77*; B2AR ag: 53*; B2AR ag CP1: 28*; B2AR FAP counter: inactive; Peg3 prom inh-2: 33; CF NFkB inh conf: -121

Results for CC1CC2(C)Oc3ccccc3CC2C(C)C1CNCCCN(C)C (stereo not drawn) ?
KKLEB tox: -20; HIF-2a block: 84*; Peg3 prom inh-1: 107*; CF NFkB block: 23; MITF TRPM1 inh: 97*; B2AR ag: 42*; B2AR ag CP1: 78; B2AR FAP counter: inactive; Mdm2-MdmX confirm: 101*; HIF-2a conf: 6; HIF-1a cs: 105*

How did Clc1ccc(CSc2nnc(-c3ccc4c(c3)OCO4)o2)cc1 do in these assays?
KKLEB tox: 8; HIF-2a block: -170; Peg3 prom inh-1: -65; CF NFkB block: -11; MITF TRPM1 inh: -3; B2AR ag: -1

Results for Cc1cc(N2CCN(C)CC2)ccc1NC(=O)c1c2c(nc3ccccc13)CCN(Cc1ccccc1)C2 ?
KKLEB tox: -76*; HIF-2a block: 27; Peg3 prom inh-1: 109*; CF NFkB block: 10; MITF TRPM1 inh: 87*; B2AR ag: 51*; B2AR ag CP1: 11*; B2AR FAP counter: active; Peg3 prom inh-2: 87*; Mdm2-MdmX confirm: 102*

What do the screens show for `O=C(COc1ccc(S(=O)(=O)N2CCCC2)cc1Cl)Nc1ccc2c(c1)OCO2`?
KKLEB tox: -14; HIF-2a block: -20; Peg3 prom inh-1: 13; CF NFkB block: 4; MITF TRPM1 inh: -14; B2AR ag: -2; B2AR ag CP1: 118; B2AR FAP counter: inactive

Results for C[C@H]1CN([C@@H](C)CO)C(=O)CCCn2cc(nn2)CO[C@@H]1CN(C)S(=O)(=O)c1ccc(C#N)cc1 ?
KKLEB tox: 5; HIF-2a block: 11; Peg3 prom inh-1: -6; CF NFkB block: -1

What do the screens show for `OCCNCC(O)Cn1c2ccccc2c2ccccc21` (stereo not drawn)?
KKLEB tox: -9; HIF-2a block: 15; Peg3 prom inh-1: 8; CF NFkB block: 17; MITF TRPM1 inh: 5; B2AR ag: -4

Bioassay records as filed in PubChem.
